Results: PubChem BioAssay
Values joined by “and” are separate entries in the source; they are usually repeats but may differ in a detail not shown here. Equal entries are not always repeated. Active and inactive are the calls of the source.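 Rule for the calls, unless noted: active = compounds whose cell count with miR-34 switched on is under 0.7 times the count with it off; inactive = the rest.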

Experiments:
[1] = viability loss with induced miR-34 in A549 – imaging, A549 dox-inducible miR-34, nuclei and caspase counts, primary screen (AID 1347080); details: A549 miR-34 inducible, Hoechst nuclei count, 48 h
[2] = MELAS cybrid and Rieske KO viability enhancers – cell-based, MELAS cybrids, Rieske KO mouse fibroblasts, CellTiter-Glo, primary screen (AID 1508586;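 active = mean z-score across replicates of 1.96 or higher in either the MELAS or the Rieske mutant cell line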;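 note: z relative to plate mean and SD of compound and empty wells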); details: low glucose
[3] = target: NAD(+) hydrolase SARM1 (Homo sapiens) (UniProt Q6SZW1); assay: blocking NAD cleavage by SARM1 SAM-TIR – cell lysate, NAD-Glo luminescence (AID 1508614;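 active = compound whose remaining NAD level is above about 45 nM, limit read from the data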;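 note: higher remaining NAD means stronger inhibition of SARM1 NADase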); details: SAM-TIR HEK293T lysate NADase, at 1 µM, stronger effect = higher value
[4] = target: Mitogen-activated protein kinase 7 (Homo sapiens) (UniProt Q13164); assay: Gal4-ERK5 driven luciferase induction – cell-based, HTS, primary screen (AID 1508626;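 active = luciferase signal above three times the same-plate solvent-only control wells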;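 note: luciferase driven by Gal4-ERK5 fusion binding five Gal4 sites before minimal TATA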); details: HeLa Gal4-ERK5 transactivation, 18 h, at 5 µM, stronger effect = higher value
[5] = stronger effect = lower value, cell number ratio, induced over uninduced
[6] = measured here: relative caspase fold change +Dox/-Dox
[7] = measured here: total cells with miR-34 induction, stronger effect = lower value
[8] = measured here: total cells without miR-34 induction
[9] = MELAS cybrid survival, CellTiter-Glo 48 h, stronger effect = higher value
[10] = Rieske KO mouse fibroblast survival, CellTiter-Glo 72 h

NAD(+) hydrolase SARM1 (Homo sapiens), sequence (Q6SZW1 whole entry, looked up, the tested form may be a part): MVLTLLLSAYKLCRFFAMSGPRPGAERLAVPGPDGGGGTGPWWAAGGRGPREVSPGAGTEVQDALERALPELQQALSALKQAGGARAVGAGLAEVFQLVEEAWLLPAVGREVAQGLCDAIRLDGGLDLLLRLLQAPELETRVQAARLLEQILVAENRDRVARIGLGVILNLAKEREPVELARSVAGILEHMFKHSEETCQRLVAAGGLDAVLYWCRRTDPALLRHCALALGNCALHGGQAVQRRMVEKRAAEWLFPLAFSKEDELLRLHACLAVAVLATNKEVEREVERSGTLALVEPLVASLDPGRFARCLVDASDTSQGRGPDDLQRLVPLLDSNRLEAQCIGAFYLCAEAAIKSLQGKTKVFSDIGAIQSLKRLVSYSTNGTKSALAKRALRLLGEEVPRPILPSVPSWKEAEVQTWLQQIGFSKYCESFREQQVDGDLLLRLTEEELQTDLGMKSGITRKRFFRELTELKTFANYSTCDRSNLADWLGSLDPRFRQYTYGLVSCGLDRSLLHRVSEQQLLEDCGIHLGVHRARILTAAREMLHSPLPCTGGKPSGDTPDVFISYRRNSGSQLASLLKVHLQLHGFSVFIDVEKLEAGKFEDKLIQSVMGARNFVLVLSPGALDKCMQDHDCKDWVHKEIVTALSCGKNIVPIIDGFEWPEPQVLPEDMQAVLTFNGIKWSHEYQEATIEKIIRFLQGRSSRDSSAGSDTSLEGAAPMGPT
Mitogen-activated protein kinase 7 (Homo sapiens), sequence (Q13164 whole entry, looked up, the tested form may be a part): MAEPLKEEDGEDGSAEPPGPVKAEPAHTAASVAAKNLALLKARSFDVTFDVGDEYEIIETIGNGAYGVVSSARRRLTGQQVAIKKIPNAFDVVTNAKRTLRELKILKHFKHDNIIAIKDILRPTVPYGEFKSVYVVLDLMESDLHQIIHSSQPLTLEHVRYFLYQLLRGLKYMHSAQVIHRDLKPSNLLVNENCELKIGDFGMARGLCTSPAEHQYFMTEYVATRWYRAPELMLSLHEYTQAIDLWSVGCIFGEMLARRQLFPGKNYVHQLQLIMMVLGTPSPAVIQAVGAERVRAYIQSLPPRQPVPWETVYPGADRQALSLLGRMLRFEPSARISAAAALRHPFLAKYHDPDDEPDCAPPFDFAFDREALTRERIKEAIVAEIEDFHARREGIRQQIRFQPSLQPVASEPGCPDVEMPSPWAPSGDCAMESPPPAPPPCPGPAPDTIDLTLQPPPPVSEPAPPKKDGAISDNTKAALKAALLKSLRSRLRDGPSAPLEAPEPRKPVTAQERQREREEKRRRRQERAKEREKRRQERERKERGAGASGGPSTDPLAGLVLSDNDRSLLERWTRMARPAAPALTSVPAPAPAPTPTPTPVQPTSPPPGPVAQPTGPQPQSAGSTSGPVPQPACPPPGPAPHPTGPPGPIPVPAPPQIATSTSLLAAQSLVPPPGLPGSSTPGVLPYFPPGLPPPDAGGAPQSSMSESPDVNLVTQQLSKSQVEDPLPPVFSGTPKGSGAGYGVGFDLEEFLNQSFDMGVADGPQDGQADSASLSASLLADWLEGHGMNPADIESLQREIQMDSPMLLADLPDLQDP

SMILES	fold change [1, 5]	fold change [1, 6]	cell count [1, 7]	cell count [1, 8]	z-score [2, 9]	z-score [2, 10]	remaining NAD [3]	luciferase signal [4]
CC(=O)Nc1ccccc1	0.942 (inactive) and 0.865 (inactive)	0.456 and 3.01	7610 and 11100	8080 and 12800	-0.316 (inactive)	-0.0672	10 nM (inactive)	60 AU (inactive)
NC(N)=NS(=O)(=O)c1ccc(N)cc1	0.891 (inactive) and 0.893 (inactive) and 0.92 (inactive)	1.33 and 1.72 and 4.63	7720 and 8610 and 11300	8670 and 9630 and 12200	-0.23 (inactive) and -0.511 (inactive)	-0.172 and -0.306	10 nM (inactive)	188 AU (inactive)
CN1[C@@H]2CC[C@H]1CC(OC(=O)C(O)c1ccccc1)C2 (stereo not given in full)	0.916 (inactive)	1.3	8240	9000	0.652 (inactive)	0.375	10 nM (inactive)	40 AU (inactive)
Cc1c(Nc2ncccc2C(=O)O)cccc1C(F)(F)F	0.839 (inactive) and 0.931 (inactive) and 0.832 (inactive)	1.09 and 0.676 and 4.07	7890 and 7810 and 10300	9410 and 8390 and 12400	-0.0893 (inactive) and -0.97 (inactive)	0.0703 and 0.938	10 nM (inactive)	44 AU (inactive)
CN1CCN(C(c2ccccc2)c2ccccc2)CC1	0.854 (inactive) and 1.14 (inactive) and 0.917 (inactive)	1.3 and 0.825 and 1.5	8120 and 9280 and 11100	9500 and 8140 and 12100	-0.157 (inactive) and 0.0064 (inactive)	-0.181 and 0.467	10 nM (inactive)	124 AU (inactive)
CCN(CC)CCNc1ccc(CO)c2sc3ccccc3c(=O)c12	0.933 (inactive) and 0.872 (inactive)	1.29 and 1.89	3110 and 3390	3340 and 3880	4.63 (active)	0.873	10 nM (inactive)	36 AU (inactive)
NC(N)=NCCN1CCCCCCC1	0.903 (inactive) and 0.92 (inactive)	1.86 and 0.829	8660 and 10700	9590 and 11600	-0.808 (inactive)	0.402	10 nM (inactive)	32 AU (inactive)
Oc1c(Br)cc(Br)c2cccnc12	0.97 (inactive)	0.803	7880	8120	-0.25 (inactive)	-0.139	10 nM (inactive)	88 AU (inactive)
CCCCN(CCCC)CCCOC(=O)c1ccc(N)cc1	0.866 (inactive) and 0.888 (inactive)	2.02 and 4.13	8920 and 11400	10300 and 12800	0.278 (inactive)	-0.637	10 nM (inactive)	120 AU (inactive)
CN(C)CCOC(=O)C(c1ccccc1)C1(O)CCCC1 (stereo not given)	0.97 (inactive) and 0.896 (inactive)	0.779 and 1.74	9700 and 10300	10000 and 11500	0.757 (inactive)	0.693	10 nM (inactive)	104 AU (inactive)
O=C1c2c(O)cccc2Cc2cccc(O)c21	0.891 (inactive)	1.8	11600	13000	0.308 (inactive)	0.465	10 nM (inactive)	180 AU (inactive)
Cc1c(N(C)C)c(=O)n(-c2ccccc2)n1C	0.875 (inactive) and 0.837 (inactive)	1.16 and 0.645 and 2.71	7950 and 7780 and 11100	9080 and 9290 and 12700	-0.0296 (inactive) and -0.452 (inactive)	-0.137 and 0.114	10 nM (inactive)	60 AU (inactive)
Cc1c(NC(=O)c2cccnc2)c(=O)n(-c2ccccc2)n1C	0.892 (inactive)	1.07	8460	9480	0.707 (inactive)	0.58	10 nM (inactive)	56 AU (inactive)
CCCCOc1ccc(OCCCN2CCOCC2)cc1	0.766 (inactive) and 0.863 (inactive) and 0.924 (inactive)	1.42 and 1.47 and 3.29	7600 and 7830 and 11600	9930 and 9070 and 12500	-0.0227 (inactive) and 0.258 (inactive)	-0.168 and -0.646	10 nM (inactive)	36 AU (inactive)
Cn1c([N+](=O)[O-])cnc1COC(N)=O	0.949 (inactive) and 0.998 (inactive) and 0.92 (inactive)	0.814 and 0.524 and 4.33	9230 and 8250 and 11400	9730 and 8270 and 12400	-0.153 (inactive) and -0.082 (inactive)	-0.129 and 0.703	10 nM (inactive)	108 AU (inactive)
